Source: PubChem BioAssay (NCI)
The panel holds about 83,000 compounds, 20% with a hit somewhere; the sample as a whole holds those more often.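 Single-concentration screen, 48 h exposure, 96-well plates. Endpoint: percent growth. Below 10 = active.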 Unmarked numbers belong to inactive results. Activity calls are given as the source filed them.

Assays:
Assay in all cases: NCI-60 one-dose screen, 48 h (100 = growth as untreated, 0 = no growth, -100 = all killed)
[1] = system: NCI-H23 lung; details: 10 µM unless noted
[2] = system: NCI-H226 lung; details: 10 µM unless noted
[3] = system: NCI-H322M lung; details: 10 µM unless noted
[4] = system: HOP-62 NSCLC; details: 10 µM unless noted
[5] = system: NCI-H460 lung; details: 10 µM unless noted
[6] = system: NCI-H522 lung; details: 10 µM unless noted
[7] = system: A549/ATCC NSCLC; details: 10 µM unless noted
[8] = system: 786-0 renal; details: 10 µM unless noted
[9] = system: COLO 205 colon; details: 10 µM unless noted
[10] = system: HOP-92 NSCLC; details: 10 µM

Compound | growth [1] | growth [2] | growth [3] | growth [4] | growth [5] | growth [6] | growth [7] | growth [8] | growth [9] | growth [10] [%]
O=C(Cn1cc[n+](CC(=O)c2ccc(-c3ccccc3)cc2)c1)Nc1cccc2cccnc12 | 76.8% | 83.7% | 95.7% | 88.4% | 87.8% | 42.3% | 88.1% | 95.8% | 74.2% | –
Nc1nc(-c2cccc([N+](=O)[O-])c2)c(N=Nc2cccc([N+](=O)[O-])c2)s1 | -25.6% (active) | 14.9% | 64.6% | 16.5% | 4.2% (active) | -12% (active) | 17.5% | -70.4% (active) | 106% | –
COc1ccc(C2CC(c3ccc(Nc4nc(NCCO)nc(N5CCOCC5)n4)cc3)=Nc3c(N)nc(N)nc3N2)cc1 (stereo not drawn) | 99.1% | 94.8% | 95% | 108% | 110% | 95.6% | 104% | 97.3% | 109% | –
Cn1cc(-c2nc(N)nnc2-c2c[nH]c3ccc(Br)cc23)c2cc(Br)ccc21 | 48.7% | 79.9% | 68.4% | 59.6% | 17.3% | – | 49.7% | 51.1% | 36.3% | –
N/C(=N\C(N)=N\c1nc2ccccc2s1)c1cccc(F)c1 | 76.5% [5 µM] | 90.8% [5 µM] | 92.6% [5 µM] | 81.1% [5 µM] | 88.7% [5 µM] | – | 75.9% [5 µM] | 107% [5 µM] | 106% [5 µM] | –
COc1cc2nc(Cl)nc(Nc3cccc(C4=Nc5c(N)nc(N)nc5NC(c5ccccc5)C4)c3)c2cc1OC (stereo not drawn) | 83.5% | 86.9% | 92.9% | 39.6% | 87.4% | – | 87.5% | 77.5% | 99.8% | –
CCC(NC(c1cc2cccc3ccc4cccc1c4c32)c1nnnn1C(C)(C)C)C1CCCCC1 (stereo not drawn) | 46.6% | 75% | 79.3% | 69.7% | 31.2% | 60.1% | 69.7% | 67.3% | 78.6% | –
COc1ccc([C@H]2[C@H](O)C(=O)N2c2cc(OC)c(OC)c(OC)c2)cc1F | 22.2% | 32.6% | 50.8% | 23.7% | 4.56% (active) | -56% (active) | 18.5% | 12% | -79.1% (active) | –
O=C(CCn1c[n+](CC(=O)c2ccc(-c3ccccc3)cc2)c2ccccc21)Nc1cccc2cccnc12 | 60.2% | 57% | 82.8% | 94.4% | 55.3% | 41.7% | 89.8% | 71.5% | 44.2% | –
CCOC(=O)c1c(Nc2ccccc2)nn2c(-c3cccs3)ccnc12 | 92.7% | 89% | 94.4% | 93.8% | 92.3% | – | 95.2% | 71% | 92.7% | –
Cc1cc(C)c2sc(=O)n(Cc3nnc(SCCC(=O)O)o3)c2n1 | 101% | 94.5% | 98% | 98.2% | 105% | 100% | 104% | 104% | 124% | –
CNC1CCc2c(sc(NC(=O)c3ccc(C(C)(C)C)cc3)c2C(N)=O)C1 (stereo not drawn) | 74.3% | 77.3% | 66.4% | 38.4% | 2.17% (active) | 61.6% | 31% | 24.9% | -47.1% (active) | –
O=C(CN1CCN(c2cc(=O)n(-c3ccccc3)c3ccccc23)CC1)Nc1nc(-c2ccccc2)cs1 | 60.8% | 48.2% | 89.4% | 66.4% | 32.2% | 66.5% | 56.2% | 89.3% | 60.1% | –
CCO/C=N/C1=C(C#N)C(c2ccc(F)cc2)c2sc3c(CC)cccc3c2O1 (stereo not drawn) | 28.3% | 51.6% | 42.6% | 48.6% | 3.42% (active) | 8.86% (active) | 24.6% | 26.3% | 12.6% | –
O=C(Nc1nonc1-c1ccccc1)c1ccc(C(F)(F)F)cc1 | 72.6% | 89.4% | 86.9% | 81.5% | 47.6% | 82.7% | 87.3% | 90.4% | 119% | –
COc1cc(OC)cc(C(=O)Nc2sc3c(c2C(N)=O)CCC(=O)C3)c1 | 19.1% | 86% | 98.6% | 60% | 57.9% | 5.02% (active) | 95.8% | 85% | 47.2% | –
CC1(COc2ccc3ncc(C#Cc4cncc(C(=O)Nc5cccc(C(F)(F)F)c5)c4)n3n2)COC1 | 60.9% | 25% | 95.9% | 63.7% | 85.4% | 75.5% | 88.3% | 97.9% | 80.7% | –
CC(C)(C)n1cc(-c2ccnc(NCCCNS(=O)(=O)c3cccc(F)c3)n2)c(-c2ccc(Cl)c(O)c2)n1 | 100% | 107% | 90.9% | 111% | 93.6% | 89.9% | 93.6% | 99.7% | 114% | –
CC(C)(C)c1ccc(C(=O)Nc2sc3c(c2C(N)=O)CCC(O)C3)cc1 (stereo not drawn) | 66.5% | 68.7% | 58.1% | 63% | 17% | 31.2% | 39.6% | 15.4% | 6.84% (active) | –
O=C(Nc1nc2ccc([N+](=O)[O-])cc2s1)Nc1ccccc1Cl | 9.48% (active) | 30.7% | 52.2% | 28.2% | 20.1% | – | 30.2% | 48.5% | 39.8% | –
Clc1nc2ccccc2nc1-c1nnc(C2CCCCC2)o1 | 86.3% | 84.7% | 97.8% | 106% | 97.5% | 99% | 98.4% | 106% | 110% | –
Cc1cccc2c3c(sc12)C(c1ccc(Cl)cc1)c1c(nc(CC(=O)Nc2ccccc2)[nH]c1=O)O3 (stereo not drawn) | 55.1% | 65.4% | 76.5% | 59.8% | 42.1% | 26.9% | 62.6% | 75.9% | 101% | –
O=C(CSc1nc2ccccc2c(=O)n1-c1ccccc1)Nc1cccc(C(=O)/C=C/c2ccccc2)c1 | 102% | 83.1% | 102% | 99% | 91.6% | 92% | 80.1% | 98.5% | 106% | –
CCNC(=O)N1CCc2cc(OC)c(OCCc3ccc(OC)nc3)cc2C1c1ccc(OC)cc1C (stereo not drawn) | 44.8% | 38.5% | 55.6% | 31% | 3.64% (active) | 19.4% | 30.4% | 22.9% | 29.3% | –
C#CCOC(=O)[C@@H]1CCCN1CC#C | 96.7% | 81.2% | 106% | 101% | 87.8% | 96.6% | 80.3% | 87.8% | 88% | –
O=S(=O)(NC1c2ccccc2C[C@H]1O)c1ccc(Cl)cc1Cl (stereo partly drawn) | 92.3% | – | 94.6% | 103% | 101% | 98.3% | 93.5% | 102% | 114% | –
NS(=O)(=O)c1ccc(-n2cc(-c3cccc(NC(=O)c4ccc(N5CCOCC5)c(C(F)(F)F)c4)c3)nn2)cc1 | 26.3% | – | 26% | 11.8% | 50.7% | 39.9% | 53.5% | 33.6% | 50.7% | –
COc1ccc(-n2c(SCc3n[nH]c(=S)o3)nc3ccc(Cl)cc3c2=O)cc1 | 99% | – | 97.6% | 97.2% | 103% | 87.6% | 97.7% | 94.1% | 114% | –
NS(=O)(=O)c1ccc(-n2cc(CN3CCNCC3)nn2)cc1 | 106% | – | 113% | 102% | 108% | 98.4% | 110% | 99.4% | 116% | 113
